Results taken from PubChem BioAssay.
Where “and” joins values, the source holds several entries; their conditions need not be identical. Equal entries are not always repeated. Calls of active or inactive are those of the source. Unless noted, no rule for the calls is given here.

How the values were obtained:
[1] = tested on: XIP peptide (Xip251-270) binding; experiment: XIP fragment 251-270 binding compounds – biochemical, small-molecule microarray, fluorescence 635/667 nm, 0.1 µg/mL protein, primary screen (AID 1182); details: fluorescent protein binding, 635 nm, higher = more signal, called active from +8 up or from −8 down
XIP peptide (Xip251-270) = experiment: compounds binding XIP fragment 251-270 – biochemical, small-molecule microarray, fluorescence 635/667 nm, 0.5 µg/mL protein, primary screen (AID 1183); details: fluorescence 635 nm, higher = more signal
[2] = blood-stage malaria parasite viability loss – strain 3D7, DAPI fluorescence, 100 nL, primary screen (AID 1184);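 also: parasites grown inside human red blood cells in medium with human serum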; details: P. falciparum 3D7 growth, 3 d, higher = more signal
[3] = molecular target: Homeobox protein Hox-A13 (Mus musculus) (UniProt Q62424); experiment: disruptors of Hoxa13 oligonucleotide interaction – biochemical, fluorescence polarization, labeled oligonucleotide, primary screen (AID 1185); details: Hoxa13:DNA binding, 15 min, higher = more signal, called active from +8 up or from −8 down
Sequence of Homeobox protein Hox-A13 (Mus musculus) (Q62424 whole entry, looked up): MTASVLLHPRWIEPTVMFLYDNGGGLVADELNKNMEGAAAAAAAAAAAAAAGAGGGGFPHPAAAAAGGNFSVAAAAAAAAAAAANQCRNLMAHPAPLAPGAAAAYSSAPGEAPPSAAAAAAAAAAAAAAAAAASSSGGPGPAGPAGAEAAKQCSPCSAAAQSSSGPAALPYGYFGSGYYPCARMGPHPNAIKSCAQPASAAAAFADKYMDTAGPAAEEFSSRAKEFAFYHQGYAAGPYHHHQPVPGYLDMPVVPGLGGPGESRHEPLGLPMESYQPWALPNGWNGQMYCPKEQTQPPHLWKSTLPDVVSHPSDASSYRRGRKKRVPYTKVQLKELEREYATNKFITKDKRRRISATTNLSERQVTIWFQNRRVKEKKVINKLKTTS

[4] = blockers of DNA damage checkpoint Chk1 activation – imaging, HeLa, hydroxyurea, phospho-Chk1 antibody, percent positive cells, primary screen (AID 1186); details: hydroxyurea-induced phospho-Chk1 immunofluorescence imaging, higher = more signal
[5] = blockers of DNA damage checkpoint Chk1 activation – imaging, HeLa, hydroxyurea, phospho-Chk1 nuclear intensity, primary screen (AID 1187); details: hydroxyurea-induced phospho-Chk1 immunofluorescence imaging, higher = more signal

| SMILES | composite z-score [1] | composite z-score (XIP peptide (Xip251-270)) | z-score [2] | z-score [3] | z-score [4] | z-score [5] |
| --- | --- | --- | --- | --- | --- | --- |
| CC(CO)N1C(=O)[C@@H]2C3C(=O)OCCC=C[C@H]3OC23C=CCN(c2ccc4ccccc4c2)C(=O)[C@@H]13 (some centres undefined) | 0.62 (inactive) and -0.143 (inactive) | 0.713 and 0.135 | -0.526 and 0.0547 | -6.14 (inactive) and -5.9 (inactive) | -0.437 (inactive) and 0.0615 (inactive) | 0.0032 (inactive) and 0.0969 (inactive) |
| C=CCN(C(=O)C(c1cccs1)N(C(=O)/C=C\C(=O)O)C(C)(C)CO)c1ccc(OC)cc1 (centres undefined) | -0.114 (inactive) and 0.302 (inactive) | -1.17 and -0.372 | -0.89 and 0.294 | -0.168 (inactive) and -2.07 (inactive) | -0.951 (inactive) and -0.63 (inactive) | -1.17 (inactive) and -0.0664 (inactive) |
| C=CCN(Cc1ccccc1)C(=O)C1N(c2ccc(CCO)cc2)C(=O)C2C(C(=O)O)C3C=CC21O3 (centres undefined) | 0.224 (inactive) and -0.96 (inactive) | -0.726 and 0.918 | -1.34 and -0.544 | -0.61 (inactive) and -2.5 (inactive) | 0.127 (inactive) and -0.193 (inactive) | -0.0077 (inactive) and -0.58 (inactive) |
| C=CCN(C(=O)C1N(C(C)(C)CO)C(=O)C2C(C(=O)O)C3C=CC21O3)c1ccc(OC)cc1 (centres undefined) | 0.382 (inactive) and -0.0838 (inactive) | -0.383 and -1.8 | -0.445 and 0.004 | -1.43 (inactive) and 0.701 (inactive) | 2.27 (inactive) and 0.407 (inactive) | 1.44 (inactive) and 0.526 (inactive) |
| C=CCN(Cc1ccccc1)C(=O)C(c1cccs1)N(C(=O)/C=C\C(=O)O)c1ccc(CCO)cc1 (centres undefined) | -0.37 (inactive) and 0.164 (inactive) | -0.468 and 0.61 | -0.0763 and 0.331 | 0.603 (inactive) and 0.423 (inactive) | 0.141 (inactive) and 0.581 (inactive) | 0.404 (inactive) and 0.592 (inactive) |
| C=CCN(CCCCC)C(=O)C(c1cccs1)N(CCOCCO)C(=O)/C=C\C(=O)O (centres undefined) | -0.44 (inactive) and -0.841 (inactive) | -0.265 and -0.343 | -0.102 and -0.0618 | -0.478 (inactive) and -0.603 (inactive) | -0.0506 (inactive) and -0.514 (inactive) | 0.425 (inactive) and 0.965 (inactive) |
| C=CCN(C(=O)C1N(CCCCCCO)C(=O)C2C(C(=O)O)C3C=CC21O3)c1ccc(OC)cc1 (centres undefined) | 1.14 (inactive) and 1.15 (inactive) | -2.27 and -0.654 | -0.424 and 0.0379 | -1.08 (inactive) and -0.0174 (inactive) | -0.598 (inactive) and -0.471 (inactive) | -0.451 (inactive) and -0.198 (inactive) |
| CCCCCN1CC=CC23O[C@@H]4C=CCCOC(=O)C4[C@H]2C(=O)N(C(C)CO)[C@@H]3C1=O (some centres undefined) | 0.79 (inactive) and 0.201 (inactive) | 0.675 and 0.445 | -0.165 and -0.358 | -5.44 (inactive) and -4.65 (inactive) | -0.605 (inactive) and 0.667 (inactive) | 0.0018 (inactive) and 0.28 (inactive) |
| C=C[C@H](OC)[C@@H](O)c1ccc(OCCO)cc1 | 0.632 (inactive) and -0.235 (inactive) | -1.15 and -0.537 | 0.0026 and 0.809 | -0.791 (inactive) and -0.187 (inactive) | 0.228 (inactive) and 0.524 (inactive) | 0.0287 (inactive) and 0.865 (inactive) |
| C=CC[C@@H](O)c1ccc(O)c2ccccc12 | 2.01 (inactive) and 0.431 (inactive) | 0.703 and 0.802 | -0.401 and 0.619 | -2.24 (inactive) | 0.024 (inactive) and 0.26 (inactive) | 0.515 (inactive) and 0.183 (inactive) |
| CCOC(=O)C[C@H]1[C@H](OC(=O)c2ccccc2-c2ccccc2)[C@@H](NC(=O)c2ccccc2)c2cc(OCCCO)ccc2N1C(=O)c1ccc2ccccc2n1 | -0.196 (inactive) and 0.367 (inactive) | -0.0343 and 0.393 | -0.345 and 0.0894 | -3.24 (inactive) and -1.56 (inactive) | 0.105 (inactive) and -0.0471 (inactive) | 0.118 (inactive) and -0.0805 (inactive) |
| C[N+](C)(C)CCCCCCNC(=O)[C@H]1C[C@H]2C(=O)N[C@@H](CCCC[N+](C)(C)C)C(=O)N2[C@H]1c1ccc(O)cc1 | 0.0514 (inactive) and -0.283 (inactive) | 0.0535 and -0.189 | -1.28 and 0.581 | 0.627 (inactive) and -1.31 (inactive) | -0.563 (inactive) and 0.0546 (inactive) | -0.225 (inactive) and -0.0689 (inactive) |
| C=CC[C@@H](O)c1ccc(OCCO)cc1 | -0.0335 (inactive) and 0.172 (inactive) | 0.184 and -0.25 | 0.667 and 0.717 | -0.948 (inactive) and -0.931 (inactive) | -0.442 (inactive) and -0.507 (inactive) | 0.186 (inactive) and -0.0561 (inactive) |
| C=CCN(CCCCC)C(=O)C1N(c2c(Cl)cccc2CO)C(=O)C2C(C(=O)O)C3C=CC21O3 (centres undefined) | -0.421 (inactive) and -0.228 (inactive) | -0.416 and -1.42 | -1.2 and -1.04 | -2.42 (inactive) and -0.615 (inactive) | -0.672 (inactive) and 0.433 (inactive) | -0.669 (inactive) and 0.367 (inactive) |
| C=CCN(C(=O)C(c1cccs1)N(CCOCCO)C(=O)/C=C\C(=O)O)c1ccc(OC)cc1 (centres undefined) | -0.0498 (inactive) and -0.363 (inactive) | -0.371 and -1.72 | -0.305 and 0.0058 | 1.69 (inactive) and 0.807 (inactive) | -1.69 (inactive) and -0.75 (inactive) | -0.197 (inactive) and -0.573 (inactive) |
| C=CCN1C(=O)[C@]2(O[C@H](CCn3cc(CCO)nn3)[C@@H]([Si](C)(C)c3ccc(OC)cc3)[C@@H]2C)c2cc(N3C(=O)c4cccc5cccc3c45)ccc21 | 0.0184 (inactive) and 0.416 (inactive) | 0.577 and 0.719 | -2.67 and -2.76 | -5.18 (inactive) and -5.57 (inactive) | -1.98 (inactive) and -1.13 (inactive) | -1.8 (inactive) and -1.3 (inactive) |
| COC(=O)[C@@]1(Cc2ccccc2)[C@H]2c3cc(C(=O)N(C)C)n(C[C@H](O)CO)c3C[C@H]2CN1C(=O)c1ccccc1 | 0.386 (inactive) and -0.28 (inactive) | -0.0997 and 0.84 | -0.894 and -0.297 | -2.22 (inactive) and -4.41 (inactive) | -0.601 (inactive) and 1.42 (inactive) | -0.292 (inactive) and 1.06 (inactive) |
| C=CCN(C(=O)C(c1cccs1)N(C(=O)/C=C\C(=O)O)C(C)(C)CO)C(C)(C)C (centres undefined) | 0.075 (inactive) and -0.479 (inactive) | -0.796 and 0.851 | 0.37 and -0.0391 | 0.692 (inactive) and 0.558 (inactive) | -0.225 (inactive) and -0.215 (inactive) | 0.269 (inactive) and 0.799 (inactive) |
| C=CC[C@@H](O)c1ccc(O)c(F)c1 | -0.316 (inactive) and -0.555 (inactive) | 0.849 and -1.57 | 0.408 and -0.881 | -2.13 (inactive) and -0.155 (inactive) | -0.0057 (inactive) and -0.138 (inactive) | -0.268 (inactive) and -0.321 (inactive) |
